# From PubChem
# Compounds with a hit are over-represented: about 3.5% of the library has one in this group of screens.
# GDH-TPI counter = inhibits GDH-TPI coupling enzymes, artifact for Mtb FBA screen; inhibition, % at 4.8 µM; GDH-TPI coupled enzyme counterscreen, NADH absorbance; actives 1.2% (n = 360,000); in the data active = inhibition above about 30%;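 note: 0% = DMSO wells and 100% = wells lacking the enzyme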
# UGM FP inh = inhibitors of M. tuberculosis UDP-galactopyranose mutase. P9WIQ1. purified UGM, fluorescence polarization probe displacement. inhibition, % at 10 µM. actives 0.06% (n = 320,000). AID 504406; in the data active = inhibition above about 10%, passing the limit was not always enough
# Rv3671c protease = inhibitors of M. tuberculosis serine protease Rv3671c | AID 2606 | inhibition, % at 5.96 µM | P9WHR9 | actives 0.048% (n = 320,000); in the data active = inhibition above about 38%;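 note: extracellular domain of Rv3671c used as enzyme; 0% = enzyme with DMSO and 100% = no enzyme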
# FBA Mtb inh = inhibitors of M. tuberculosis fructose-bisphosphate aldolase | AID 588726 | inhibition, % at 1 µM | purified M. tuberculosis FBA, fluorescence read-out | actives 2.3% (n = 360,000) | P9WQA3; in the data active = inhibition above about 27%;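 note: 0% = vehicle and 100% = reference inhibitor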
# Target sequence (P9WQA3 whole entry, looked up): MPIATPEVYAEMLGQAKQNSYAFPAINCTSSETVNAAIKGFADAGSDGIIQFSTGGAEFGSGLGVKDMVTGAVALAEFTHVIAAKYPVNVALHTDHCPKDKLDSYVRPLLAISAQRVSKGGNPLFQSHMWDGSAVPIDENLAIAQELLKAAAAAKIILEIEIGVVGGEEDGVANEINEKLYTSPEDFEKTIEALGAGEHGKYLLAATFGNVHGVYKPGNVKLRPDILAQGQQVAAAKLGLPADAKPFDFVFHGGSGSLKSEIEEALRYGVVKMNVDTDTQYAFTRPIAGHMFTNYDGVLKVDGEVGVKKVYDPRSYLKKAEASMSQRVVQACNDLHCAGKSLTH
# * marks the source's active call; other numbers are inactive results; . = not tested or not shown; + = active, no number.
SMILES,GDH-TPI counter,UGM FP inh,Rv3671c protease,FBA Mtb inh
CN(C)c1oc(-c2ccccc2F)nc1C#N,22,2,3,+
CCOC(=O)C1CCN(C(=O)c2cc3cc4ccc(C)cc4nc3o2)CC1,32*,0,-5,7
Nc1ncc(Br)cc1S(=O)(=O)Nc1cc(C(F)(F)F)cc(C(F)(F)F)c1,-1,2,-22,-1
O=C(N/N=C/C=C/c1ccccc1)c1ccncc1,37*,1,-9,2
CC(=O)Oc1c(-c2ccco2)oc2ccccc2c1=O,44*,-7,5,22
Cc1cccn2cc(-c3c[nH]c4ccccc34)nc12,4,0,9,195*
CCOc1ccccc1C(=O)N(Cc1ccc(C)o1)C1CCS(=O)(=O)C1 (stereo unspecified),2,1,-7,0
COc1ccc(N/N=C(/C#N)S(=O)(=O)c2nsc(C)c2C#N)cc1,38*,-1,2,-3
CCC(=O)/C=C1/Sc2ccc(OC)cc2N1CC,35*,4,-3,-1
CC1=CC2(C)NC(=O)C(C)C12 (stereo unspecified),-1,.,.,1
NC1=NC(=O)/C(=C/C=C/c2cccs2)S1,13,1,-1,-3
Cc1ccc(S(=O)(=O)/N=C/c2ccc(N(C)C)cc2)cc1,35*,-2,1,-2
CC1(C)Oc2ccc3ccc(=O)oc3c2/C(=C/N)C1=O,16,-1,0,1
COCc1cc(C)nc2sc(C(=O)Nc3ccccc3F)c(N)c12,9,0,5,2
O=c1c2ccccc2nc(/C=C/c2ccccc2)n1CCCO,35*,-1,-7,1
CCOC(=O)N1CCN(c2c(Nc3ccc4c(c3)OCCO4)c(=O)c2=O)CC1,42*,0,5,2
O=C(N/N=C/c1ccc2c(c1)OCO2)/C(=C/c1ccc2c(c1)OCO2)NC(=O)c1ccccc1,55*,-1,-11,0
Cc1ccc(Cl)cc1N1CCN(C(=O)c2noc(C(C)C)c2[N+](=O)[O-])CC1,12,1,-1,5
Cc1ccc(Cl)cc1NC(C#N)c1ccccc1 (stereo unspecified),13,2,4,1
O=C(NC(c1cccnc1)c1ccc2c(c1)OCO2)C1CCN(CCOc2ccc(Cl)cc2Cl)CC1 (stereo unspecified),11,.,.,1
COc1cccc(OCc2cc(C(=O)N3CCNC(=O)C3Cc3ccccc3)no2)c1 (stereo unspecified),-2,1,10,1
O=C(c1ccc(-n2cncn2)c([N+](=O)[O-])c1)N1CCN(S(=O)(=O)c2ccc(F)c(F)c2)CC1,-21,2,-3,-2
COc1ccc(/C=C2\SC(=O)N(CCNC(=O)C3CC4C=CC3C4)C2=O)cc1 (stereo unspecified),22,1,-1,1
COC(=O)C1=CN(C(C)C)C=C(C(=O)OC)C1c1cccc(OC)c1,17,-2,4,+
O=C(O)c1ccc(-n2cccc2/C=N\NC(=O)c2cc3cc(Br)ccc3o2)cc1,36*,-1,5,2
SMILES,GDH-TPI counter,UGM FP inh,Rv3671c protease,FBA Mtb inh
Cc1ccc(S(=O)(=O)Oc2ccc(C)cc2/C=N/N=C2\NC(=O)C(C)S2)cc1 (stereo unspecified),38*,3,-1,-1
COc1ccc(/C=C/c2nc3ccccc3n2C)cc1,65*,-3,3,7
CS(=O)(=O)c1ccccc1C(=O)Nc1cccc(-c2nc3ccccc3o2)c1,14,-1,-2,3
CNc1nc(NCc2ccccc2)c2sccc2n1,6,.,.,7
CC1(C(=O)NS(=O)(=O)c2ccc(F)cc2F)CCN1C(=O)c1cccc(F)c1 (stereo unspecified),4,.,.,6
COc1ccc(-c2nc(C#N)c(N3CCCCC3)o2)cc1,6,-2,6,+
O=C(NC1CCCCCC1)C1CCN(C(=O)c2cccc(Cl)c2)CC1,4,-3,-12,-1
COc1ccc(CNC(=S)Nc2ccc3nc(N4CCN(C)CC4)cc(C)c3c2)cc1,14,1,2,4
Cc1ccc2cc3cc(C(=O)NCCN4CCOCC4)oc3nc2c1,48*,-1,-3,91*
CC(=O)c1ccc(NC(=S)NC(=O)/C=C/c2ccco2)cc1,51*,2,-8,-2
Cc1ccc(/C=N/NC(=O)c2ccc(NC(=O)c3ccccc3Cl)cc2)o1,49*,-1,-1,-6
COc1cccc([C@@H]2CC=C(C(=O)O)CN2S(=O)(=O)c2ccc(C)cc2)c1,-2,-1,1,-1
CCc1ccc(/C=N/n2c(COc3ccccc3)n[nH]c2=S)cc1,10,1,1,-2
CSCCC(NC(=O)c1ccccc1)C(=O)NCCCSc1ccccc1 (stereo unspecified),7,1,-5,2
Cc1c(C(=O)NCc2ccccc2)sc(=O)n1Cc1ccccc1F,9,.,.,-1
CC(C)(C)NC(=O)C[C@H]1C[C@H](C(=O)N2CCCCC2)[C@@]2(C)c3[nH]c4cc(-c5ccco5)ccc4c3CCN2C1=O,3,.,.,21
CC(=O)c1ccc(NC(=O)/C(=C\c2cccs2)NC(=O)c2ccco2)cc1,33*,-5,-4,-5
CC(C)(C)NC(=O)CN(C(=O)C1(C)CC(=O)N=C2C=CC=CN21)C1CCCC1 (stereo unspecified),19,0,-6,120*
Cc1ccc2cc3cc(C(=O)NCCCN4CCCC4=O)oc3nc2c1,22,0,1,156*
C/C(=N\NC(=O)c1ccc([N+](=O)[O-])cc1)c1cc2ccccc2oc1=O,32*,-1,-2,-1
COc1ccccc1C1C(C(C)=O)=C(O)C(=O)N1c1ccc(O)cc1 (stereo unspecified),42*,1,-1,-1
CCN(C(=O)COC(=O)c1ccccc1NCCO)c1cccc2ccccc12,4,.,8,114*
Cc1ccc(CN2CCSc3ccc(C(=O)NC4CCCC4)cc32)cc1,-3,0,-3,7
c1cnc2ccc3c(c2c1)COCO3,-10,.,.,6
CCc1cc2cc(C)ccc2nc1SCC(=O)N1CCN(C(=O)c2ccco2)CC1,12,1,2,0
SMILES,GDH-TPI counter,UGM FP inh,Rv3671c protease,FBA Mtb inh
Cc1nn(-c2ccc(N3CCOCC3)nn2)c(C)c1CCC(=O)NCc1ccccc1,-3,-1,8,0
COc1cc2c(cc1OC)C(C)N(C(=O)CCc1c[nH]c3ccccc13)CC2 (stereo unspecified),-4,0,2,0
CN(C)C1(CNC(=O)Nc2ccccc2)CCCCC1,-4,0,-4,1
O=C(COc1ccccc1F)c1ccc(O)cc1O,50*,2,-13,-2
COc1ccc(/C=N/Nc2nc3ccccc3c(=O)n2-c2ccccc2)cc1OC,60*,-2,-3,-3
CNc1oc(-c2cccs2)nc1C#N,23,-3,0,+
O=C(NCc1cccnc1)/C(=C\c1ccc(-c2ccc(Br)cc2)o1)S(=O)(=O)c1ccccc1,32*,0,-44,-1
NS(=O)(=O)c1ccc(NC(=S)NNC(=O)c2ccc(Br)o2)cc1,33*,1,6,1
Cc1ccc2[nH]c(C)c(/C=N/Nc3nc4ccccc4s3)c2c1,38*,0,19,1
CS(=O)(=O)c1ccc(Nc2nc(C(N)Cc3ccc(Cl)cc3)cs2)cc1 (stereo unspecified),4,.,.,0
